Sampled rows, rich in hits. Any-hit rate of the full collection: about 4.6%.
D1 ag – activates the human D1 dopamine receptor; hit rate 1% among 360,000; HEK293 T-REx D1 cells, calcium flux, agonist mode; activation, % at 2 µM; P21728; further: 0% is about no effect
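Agonism was scored from calcium flux recorded over 180 s (1 read/s) after pintool compound addition, following a 10-cycle baseline. Cells were inducible force-coupled HEK293 TREx D1, plated overnight at 30 C and loaded with no-wash calcium dye.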
TRHR enhancer – allosterically enhances the human TRH receptor; AID 493056; TRHR cells, fluo-8 calcium fluorescence, EC20 TRH enhancement; enhancement, % at 2 µM; hit rate 0.66% among 360,000; P34981; in the data active means enhancement above about 30%; further: 0% is about no effect
Target sequence (P34981 whole entry, looked up): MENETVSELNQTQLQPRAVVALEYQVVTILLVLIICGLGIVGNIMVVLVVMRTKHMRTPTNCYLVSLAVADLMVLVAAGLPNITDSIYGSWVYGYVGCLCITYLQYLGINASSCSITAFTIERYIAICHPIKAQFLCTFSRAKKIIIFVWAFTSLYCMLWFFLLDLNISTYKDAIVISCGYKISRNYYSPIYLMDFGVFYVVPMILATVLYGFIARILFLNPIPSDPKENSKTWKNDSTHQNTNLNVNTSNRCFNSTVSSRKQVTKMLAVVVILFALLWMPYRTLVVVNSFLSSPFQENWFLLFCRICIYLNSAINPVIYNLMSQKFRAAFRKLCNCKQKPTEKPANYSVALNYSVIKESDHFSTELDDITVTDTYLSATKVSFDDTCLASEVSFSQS
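TRHR-expressing cells loaded with fluo-8 calcium dye were read kinetically (ex 480/em 530) during compound addition, then stimulated with an EC20 of TRH (10 nM final). Enhancement of the Gq-mediated intracellular calcium response was scored.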
D1 potentiator – human D1 dopamine receptor positive modulation. P21728. HEK293 TREx D1 cells, calcium flux, dopamine EC20 potentiation. potentiation, % at 10 µM. hit rate 0.036% among 360,000; in the data active means potentiation above about 30%; further: 0% is about no effect
TRHR agonist – agonists of human TRH receptor; TRHR cells, calcium flux fluo-8, FDSS agonist mode; activation, % at 2 µM; hit rate 0.18% among 360,000; further: 0% is about no effect
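TRHR-expressing cells loaded with fluo-8 calcium dye; 23 nL library compound pin-transferred, kinetic FDSS fluorescence (Ex 480/Em 530) recorded about 180 s for agonist-induced calcium release, before a 10 nM TRH EC20 addition for potentiator mode.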
D1 antag – blocks dopamine activation of the human D1 receptor; HEK293 TREx D1 cells, calcium flux, dopamine EC80; hits give low values; activity change, negative = inhibition, % at 10 µM; hit rate 3.2% among 360,000; in the data active means activity change below about -30%; further: on the % scale 0 is the no-effect control and ±100 the full control effect
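HEK293 T-REx cells expressing inducible, force-coupled D1 receptor; no-wash Ca dye, 30–90 min RT. Cmpd → 180 s read at 1 Hz → EC80 DA → 180 s read.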
* = called active by the depositor; x = no result given. Unless noted, no stated cut-off is given here; in the data, active means activation above about 30%; inactive means the rest.

SMILES | D1 ag | TRHR enhancer | D1 potentiator | TRHR agonist | D1 antag
Cc1nn2cnc3sc4c(c3c2nc1=O)CCCC4 | -0.6 | -10.7 | -7.2 | -0.3 | -85.9*
Cc1ccc2c(=O)cc(C(=O)Nc3nc4ccc(Cl)cc4s3)oc2c1 | 2.7 | -9.2 | -0.7 | -0.5 | -5.9
COc1ccc(OCCCC(=O)N2CCCc3ccccc32)cc1 | 4.5 | -4.2 | -8.1 | -1.2 | -33.5*
CC(C)N(Cc1cnn(C)c1)Cc1nc(COc2ccccc2)no1 | -1.2 | -2.0 | 2.9 | -0.1 | 0.1
O=C(CSc1nccn1-c1ccc(Cl)cc1)Nc1ccc2c(c1)OCO2 | 5.2 | 1.4 | -10.5 | -0.9 | -49.3*
CC(Sc1nnc(NCc2ccccc2)s1)C(=O)Nc1ccc2c(c1)C(=O)c1ccccc1C2=O (configuration not stated) | 3.7 | 0.1 | -5.7 | 0.2 | -33.1*
COc1ccc([C@]23Cc4cc(C#N)ccc4C(O2)c2c(cc(C)n(-c4ccccc4)c2=O)O3)cc1 | 0.5 | 6.9 | -4.0 | 0.2 | -5.9
Cc1[nH]nc2c1C1(CCOC1C)C(C#N)=C(N)O2 (configuration not stated) | 3.1 | -0.8 | -4.3 | 1.1 | -35.3*
O=C(Nc1ccc(S(=O)(=O)N2CCc3ccccc32)cc1)C(F)(F)F | 5.0 | -2.6 | -1.4 | 1.7 | 6.5
Cc1cc(C)cc(C(=O)OCC(=O)Nc2cccc(S(=O)(=O)NC3=NCCCCC3)c2)c1 | 3.3 | 4.4 | -5.3 | 0.6 | -45.5*
Cn1cc(-c2nnnn2-c2cccc(C(F)(F)F)c2)c(C(F)(F)F)n1 | 25.7 | 18.1 | -10.6 | -0.8 | -37.0*
N#Cc1cccc(NC(=O)Nc2cccs2)c1 | 42.0* | 3.3 | -9.9 | 1.3 | -53.3*
COc1ccc(S(=O)(=O)N2CCCC(C(=O)NCc3ccccc3)C2)cc1 (configuration not stated) | 17.7 | -1.8 | -6.4 | 0.2 | -30.9*
O=[S+]([O-])(c1ccc(-c2ccccc2)cc1)N1CCN([S+](=O)([O-])c2ccc3c(c2)OCCO3)CC1 | 0.8 | -2.9 | -1.9 | 1.8 | 4.5
CCOc1ccc(CNC(=O)Cn2cc3c(n2)-c2c(oc(C(=O)N4CCOCC4)c2C)CC3)cc1 | 2.2 | -2.2 | -3.1 | 0.0 | -3.7
O=C(NCc1cccs1)C1CCN(C(=O)NCc2ccccc2)CC1 | -0.5 | 0.7 | -0.2 | -0.1 | -84.4*
CCn1c(=O)n(CC(=O)Nc2cccc(OC)c2)c(=O)c2ccccc21 | 1.5 | 1.1 | -0.4 | 0.0 | 2.9
CCOc1ccc(N2CC(NC(=O)c3ccco3)CC2=O)cc1 (configuration not stated) | 0.8 | 2.7 | 1.0 | 0.1 | x
O=C(NCCCN1CCN(c2ccccc2F)CC1)Nc1ccc(F)cc1 | 4.1 | 2.6 | -11.3 | -0.3 | -78.7*
COc1ccc(N2CCN(C(=O)CCc3c(C)nc4c(-c5ccccc5)c(C)nn4c3C)CC2)cc1 | 0.3 | 8.9 | -1.4 | -0.3 | 2.3
Cc1cc(Nc2ccccc2C)n2nc(Cc3ccc(Cl)cc3)nc2n1 | 1.6 | -0.1 | 1.5 | -1.9 | -11.5
Cc1cccc(NC(=O)CSc2nnc(-c3ccco3)o2)c1C | 0.5 | -3.2 | 1.8 | -0.5 | 1.1
Cc1cccc(C)c1-n1ncc(C(=O)O)c1C1CCN(C(=O)OC(C)(C)C)CC1 | 2.6 | -3.4 | 0.7 | 1.0 | 11.5
Cc1cccc(CNC(=O)c2cc3cc(S(=O)(=O)N4CCCCC4)ccc3n2C)c1 | 4.3 | 0.1 | -3.9 | 0.3 | -46.3*
CCn1c(=O)n(CC(=O)Nc2cc(OC)c(OC)c(OC)c2)c(=O)c2ccccc21 | 0.2 | 11.6 | -4.7 | -0.1 | -44.8*
SMILES | D1 ag | TRHR enhancer | D1 potentiator | TRHR agonist | D1 antag
CCOC(=O)C1=C(O)/C(=C/c2ccc(OCC(=O)O)c(OCC)c2)SC1=Nc1ccccc1 | 2.6 | -4.1 | -1.3 | 0.6 | 1.9
COc1cc2[nH]c(=O)n(CCCC(=O)NCc3ccccc3)c(=O)c2cc1OC | 3.0 | 6.4 | 1.4 | -0.2 | -3.5
CCOC(=O)c1ccc(N/C=C\C(=O)c2cccc(OC)c2)cc1 | 11.3 | -9.0 | 1.5 | 0.4 | -46.4*
Cc1ccc(OCCCC(=O)N2CCN(S(=O)(=O)c3cccc(F)c3)CC2)cc1 | 5.8 | 5.0 | -4.0 | -0.6 | -33.1*
Cc1ccc(-n2nnnc2SCC(=O)Nc2sccc2C#N)cc1 | 11.2 | -1.3 | -5.0 | -0.3 | -65.7*
CCOc1ccc(NS(=O)(=O)c2ccc(C(=O)N3CC(C)OC(C)C3)cc2)cc1 (configuration not stated) | 112.9* | 4.4 | -10.1 | 14.7 | -59.5*
CC1CN(C)C(C)C/C1=N/Oc1ccccc1[N+](=O)[O-] (configuration not stated) | 4.3 | -1.7 | -5.1 | 0.3 | -19.6
COc1cccc(C(=O)/C=C/Nc2ccc(S(=O)(=O)Nc3ccc(C(C)=O)cc3)cc2)c1 | 3.4 | 1.6 | -6.4 | 0.4 | -34.4*
CCn1c(C(=O)N2CCC(C(=O)NCCc3ccc(OC)cc3OC)CC2)cc2sccc21 | 10.6 | -1.9 | -4.3 | -0.2 | -10.7
Cc1cc(N2CCOCC2)nc(SCC(=O)c2ccccc2)n1 | 0.3 | 2.8 | -2.8 | -0.3 | 4.9
O=S(=O)(NCC(c1ccco1)N1CCN(c2ccc(F)cc2)CC1)c1cc(F)ccc1F (configuration not stated) | -4.0 | 6.5 | 0.5 | -1.1 | x
N#Cc1c(C(F)(F)F)cc(-c2cccs2)nc1SCC(=O)Nc1cccc(Br)c1 | 184.0* | 14.6 | 4.2 | 30.0* | -15.6
COCCCNC(=O)CSc1nc2nc(C)c(Cc3ccccc3Cl)c(C)n2n1 | -0.1 | -4.4 | -0.2 | 0.3 | -7.0
COc1ccc(N2CCN(CCCNC(=O)C3COc4ccc(OC)cc4C3)CC2)cc1 (configuration not stated) | 6.5 | -3.7 | -2.1 | 0.1 | -15.6
Cc1cc2oc(C(=O)N(Cc3ccccc3)C3CCS(=O)(=O)C3)cc(=O)c2cc1C (configuration not stated) | 0.0 | 5.8 | 3.4 | -0.5 | -6.8
CCOC(=O)NC(=O)c1cn(Nc2ncc(C(F)(F)F)cc2Cl)c(=O)[nH]c1=O | 3.2 | -0.6 | -4.7 | 0.1 | -20.4
O=C(c1ccco1)N1CCc2[nH]nc(-c3ccc(Cl)cc3)c2C1 | 2.8 | 6.8 | 0.9 | -0.5 | -30.4*
Cc1nn(C(C)C)c(C)c1CN1CCC(C(=O)Nc2cccc(-c3cccc(F)c3)c2)CC1 | 31.5* | 0.6 | -7.0 | 1.3 | 8.0
CC(C)(C)c1ccc(-c2c(C#N)c(N)nc3c2CCCC3)s1 | 1.2 | -0.5 | -3.5 | 0.2 | -3.6
CC(=O)Nc1sc(/C(C#N)=C\c2cccc(Cl)c2)nc1-c1ccc(C)cc1 | 244.3* | -3.6 | -5.7 | 67.2* | -45.4*
COc1ccc(NC(=O)c2cn3c4c(ccc(Cl)c4c2=O)OC(C)C3)cc1OC (configuration not stated) | 3.4 | 50.1* | 8.4 | -0.5 | 15.8
CCN1C(=O)C(O)(CC(=O)c2c(C)coc2C)c2ccccc21 (configuration not stated) | 0.4 | -3.5 | -1.0 | -0.4 | -45.0*
COc1cc(C(=O)Nc2cccc(-n3cnnn3)c2)cc(OC)c1OC | 3.1 | -2.6 | -12.1 | 0.1 | -8.8
CCN1C(=S)SC(=O)C1=C1C=C(C)N(CCO)C(C)=C1 | 33.7* | -0.7 | -2.5 | 16.6 | -0.1
